# Data from PubChem BioAssay.
# Calls of active or inactive are those of the source. How the calls were made is not given here.
# Target: Pantothenate synthetase (Mycobacterium tuberculosis (strain ATCC 25618 / H37Rv)) (UniProt P9WIL5)
# Test: Coupled enzyme confirmation of inhibitors against recombinant Mtb PanC (AID 375);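 further: 0% = full reaction with vehicle and 100% = no enzyme background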
# Settings: coupled enzyme assay; at 10 µM, stronger effect = higher value
# Sequence of Pantothenate synthetase (Mycobacterium tuberculosis (strain ATCC 25618 / H37Rv)) (P9WIL5 whole entry, looked up): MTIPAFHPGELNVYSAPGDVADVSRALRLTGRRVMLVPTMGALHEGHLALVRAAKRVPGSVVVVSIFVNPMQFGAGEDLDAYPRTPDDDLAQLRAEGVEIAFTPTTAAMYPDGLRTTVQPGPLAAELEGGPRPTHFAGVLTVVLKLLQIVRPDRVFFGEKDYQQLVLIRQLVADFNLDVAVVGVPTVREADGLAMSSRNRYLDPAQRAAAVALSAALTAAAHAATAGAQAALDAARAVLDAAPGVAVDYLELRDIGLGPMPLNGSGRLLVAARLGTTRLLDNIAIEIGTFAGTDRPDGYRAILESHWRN
row,Compound,inhibition
1,COc1ccc2c(c1)CCc1c(C(=O)N3CCCc4ccccc43)noc1-2,4% (inactive)
2,CCOc1ccc(CN2CCN(c3cc(C)nc4c5c(C)cc(C)nc5nn34)CC2)cc1,0% (inactive)
3,COCCN(CC(=O)NC1CCCCC1)C(=O)CSc1nc2ccccc2o1,0% (inactive)
4,CCOC(=O)CSc1nnc(-c2ccc(NS(=O)(=O)c3ccc(C)cc3)cc2)o1,0% (inactive)
5,COCCNC(=O)CCc1nc(-c2ccccc2)no1,0% (inactive)
6,CCOCCCN(Cc1cc2cc(C)cc(C)c2[nH]c1=O)C(=O)N(CC)CC,0% (inactive)
7,O=C(Cc1cccs1)N(c1ccccc1)C1C=CS(=O)(=O)C1 (stereo unspecified),3% (inactive)
8,COc1cccc(CN2CCN(C(=O)c3ccco3)CC2)c1OC,3% (inactive)
9,CCOC(=O)c1ccc(N2C(=O)C3CC=CCC3C2=O)cc1 (stereo unspecified),1% (inactive)
10,O=C(NCc1cccs1)C(Cc1ccccc1)NS(=O)(=O)c1cccs1 (stereo unspecified),8% (inactive)
11,CC1CC(C)CN(CCCNC(=O)COc2cc(=O)n(C)c3ccccc23)C1 (stereo unspecified),0% (inactive)
12,O=C(Nc1ccc2c(c1)nc1n2CCN(Cc2ccccc2)C1)c1cccs1,0% (inactive)
13,CCOC(=O)N1CCC(NC(=O)C2CCN(S(=O)(=O)c3cccc4cccnc34)CC2)CC1,0% (inactive)
14,CCOc1cc(C(=O)N2CCN(c3ccccc3)CC2)cc(OCC)c1OCC,3% (inactive)
15,O=C(CSc1nc2c(sc3ccccc32)c(=O)n1Cc1ccco1)NCC1CCCO1 (stereo unspecified),2% (inactive)
16,Cc1cc(C)c2c(n1)nn1c(N3CCN(c4cccc(Cl)c4)CC3)cc(C)nc21,5% (inactive)
